Compounds without any hit were thinned out: in the full panel of roughly 83,000, 20% have a hit.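 The endpoint reported here, percent growth, reads 100 for growth as untreated, 0 for no net growth and -100 for all cells dead.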 Unmarked numbers belong to inactive results. Active and inactive are the calls of the source.
tested on: U251 CNS; assay: NCI-60 one-dose screen, 48 h (100 = growth as untreated, 0 = no growth, -100 = all killed); conditions: 10 µM unless noted
Experimental: Growth inhibition of the U251 human tumor cell line is measured as a screen for anti-cancer activity. Cells are grown in 96 well plates and exposed to the test compound for 48 hours. Compounds are tested at a single concentration, which is 10^-5 M for most compounds. The reported endpoint is percent growth (GI% or GIPRCNT), where numbers from 0 - 100% represent growth inhibition, and numbers from -100% - 0 represent cell death. For example, a value of 40 represents 60% growth inhibition. A value of 0 means no net growth occurred over the course of the experiment. A value of -40 indicates 40% of cells at the beginning of the experiment died by the end of the experiment. A value of -100 means all cells are dead at the end of the experiment.
NCI-60 Human Tumor Cell Lines Screen was performed using the standard one-dose NCI protocol, which is described in more detail at https://dtp.cancer.gov/discovery_development/nci-60/default.htm.
Compounds with GIPRCNT values below 10 were considered active. Activity score was based on GIPRCNT using the following formula: […]
Score is 0 for GIPRCNT values of 100 or above, 50 for GIPRCNT values of 0, and 100 for GIPRCNT values of -100.

| Compound | growth |
| --- | --- |
| CCOC(=O)C1C(=O)C=C(c2cnccn2)CC1c1ccc(OC)c(OC)c1 (stereo not given) | 99.5% |
| O=C1c2cccc3c(-c4ccc(-c5nc6c7ccccc7c7ccccc7c6[nH]5)cc4)ccc(c23)C(=O)N1CCN1CCNCC1 | 62.1% |
| CCc1cc(Cc2cc(CC)cc(C(C)(C)C)c2O)c(O)c(C(C)(C)C)c1 | 16.3% |
| COc1ccc(C2CC(c3ccc4ccccc4c3)=NN2c2nc(O)c(C3=c4cc(Cl)ccc4=NC3=O)s2)cc1 (stereo not given) | -94.6% (active) |
| COC(=O)[C@]12CC[C@@H](C)[C@H](C)[C@@H]1C1=CC[C@@H]3[C@@]4(C)C(C=O)=C[C@@](C)(CO)C4=CC[C@@]3(C)[C@]1(C)CC2 | 23.4% |
| CCN(CC)CCOC(=O)Nc1ccccc1Cl | 99.3% |
| Nc1c(C(=O)c2ccc(Cl)s2)sc2nc3c(cc12)CCCC3 | 97.8% |
| CCNCCNc1cc(-c2ccc(Cl)cc2)c(C#N)c2nc3ccccc3n12 | -53.2% (active) |
| O=C(c1ccccc1)c1ccc(N2C(=O)C3C4c5ccccc5C(/C=C/C(=O)c5ccccn5)(c5ccccc54)C3C2=O)cc1 (stereo not given) | 2.15% (active) |
| O=C1Nc2ccccc2/C1=N/N=C/c1ccc(OC2OC(CO)C(O)C(O)C2O)cc1 (stereo not given) | 106% |
| CCn1c(Sc2nnc(NC(C)=O)s2)nc2c1c(=O)n(C)c(=O)n2C | 106% |
| CCOC(=O)Cc1csc2nc(-c3ccccc3)nn12 | 106% |
| Clc1ccc(-c2nnc(-c3ccco3)o2)cc1 | 98.7% |
| CCCCN(Cc1ccc(C(=O)NO)cc1)C(=O)Nc1ccc(OCCCCCCCCCn2cc(CCCCC(=O)N[C@H](C(=O)N3C[C@H](O)C[C@H]3C(=O)NCc3ccc(-c4scnc4C)cc3)C(C)(C)C)nn2)cc1 | 34.8% |
| CC1=NN(c2cccc(Cl)c2)C(=O)/C1=C\c1cn(CC(O)CN2CCCCC2)c2ccccc12 (stereo not given) | 36.5% |
| Cc1cc(-c2ccc(N(C)C)cc2)c2sc(=O)[nH]c2n1 | 50.2% |
| Cc1cc(-c2ccccc2)cc(SC#N)[n+]1[O-] | 24.1% |
| CCCCC1COc2cccc3c(SCC(=O)N(C)c4cccc(Cl)c4)cc[n+]1c23 (stereo not given) | 112% |
| O=C(/C=C/C12c3ccccc3C(c3ccccc31)C1C(=O)N(c3ccc(Cl)cc3)C(=O)C12)c1ccccn1 (stereo not given) | -48.3% (active) |
| CC[C@]1(O)C[C@H]2CN(CCc3c([nH]c4ccccc34)[C@@](C(=O)OC)(c3cc4c(cc3OC)N(C=O)[C@H]3[C@@](O)(C(=O)OC)[C@H](OC(C)=O)[C@]5(CC)C=CCN6CC[C@]43[C@@H]65)C2)C1 | 24.2% |

| Compound | growth |
| --- | --- |
| c1ccc([P+](CCCc2n(Cc3ccc4ccccc4c3)c3ccccc3[n+]2Cc2ccc3ccccc3c2)(c2ccccc2)c2ccccc2)cc1 | 46.5% |
| CC(=O)c1cc2c(o1)C(=O)c1ccccc1C2=O | -81.2% (active) |
| O=C1c2ccccc2C(=O)c2cc(Cn3cc[n+](Cc4ccc5ccccc5c4)c3)ccc21 | 85.8% |
| c1ccc2c(c1)ncn2-c1nc2ccccc2n2c1nc1ccccc12 | 87.6% |
| CNC1(C#N)CCN(Cc2ccccc2)CC1 | 108% |
| COc1ccc(O)c(-c2cc(-c3ccccc3)c(C#N)c(=O)[nH]2)c1 | 73.4% |
| CN(CCC(=O)/C(=C\c1ccccc1)c1ccc(Cl)cc1)Cc1ccccc1 | -10.3% (active) |
| CC(C)c1ccc(C(=O)OC(=O)c2ccc(C(C)C)cc2)cc1 | 91.2% |
| C=C1C(=O)O[C@H]2[C@H]1CC/C(COC(=O)/C=C\C(=O)NCc1ccc(Cn3c(=O)sn(CCCC)c3=O)cc1)=C\CC[C@@]1(C)O[C@@H]21 | -64.3% (active) |
| NC(=O)CC1(O)C=C(Br)C(=O)C(Br)=C1 | 95.6% |
| COC(=O)c1ccc2oc(NC(=O)c3ccc(N4CCOCC4)c([N+](=O)[O-])c3)nc2c1 | 92.2% |
| COc1ccc(NC(=O)C(=O)c2c[nH]c3ccc(F)cc23)cc1 | 91% |
| CC1(C)CC(=O)c2c(ccc(C(=O)C[C@H](N)CO)c2N)O1 | 14.8% |
| C=CCOc1cccc(/C=C2\SC(=Nc3ccc(O)cc3)NC2=O)c1 | 13.1% |
| Nc1c(-c2nc3ccccc3c(=O)[nH]2)nnn1-c1ccc(Cl)cc1 | 74.6% |
| CCOC(=O)c1ccc(NC(=O)CCCN(CC)CC)cc1 | 98.2% |
| Cc1nc2ccccc2c(/C=C/c2ccc(Cl)cc2)c1C(=O)/C=C/c1ccc(Cl)cc1 | -71.6% (active) |
| Cc1c(Cl)cccc1NS(=O)(=O)c1ccccc1 | 106% |
| O=C1N/C(=N/O)S/C1=C/c1cn(-c2ccccc2)nc1-c1ccccc1 | 97% |
| COc1ccccc1C(=O)NC(=S)Nc1ccc(-c2nc3ccccc3[nH]2)cc1 | 29.3% |

— PubChem BioAssay (NCI)
